# Source: PubChem BioAssay AID1502 (Sanford-Burnham Center for Chemical Genomics, 2009)
# Some of the results follow. Unmarked numbers belong to inactive results. Calls of active or inactive are those of the source. No stated cut-off is given here; in the data, active means inhibition above about 40%; inactive means the rest.
# Biological target: Runt-related transcription factor 1 (Homo sapiens) + Core-binding factor subunit beta (Homo sapiens) (UniProt Q01196+Q13951)
# Test: Runt domain/CBFb interaction disruptors – biochemical, TR-FRET (AID 1502)
# Settings: TR-FRET RUNX1 Runt domain-CBFb binding; at 20 µM; hits give high values
# Sequence of Runt-related transcription factor 1 (Homo sapiens) + Core-binding factor subunit beta (Homo sapiens) (Q01196 whole entry, looked up, the tested form may be a part): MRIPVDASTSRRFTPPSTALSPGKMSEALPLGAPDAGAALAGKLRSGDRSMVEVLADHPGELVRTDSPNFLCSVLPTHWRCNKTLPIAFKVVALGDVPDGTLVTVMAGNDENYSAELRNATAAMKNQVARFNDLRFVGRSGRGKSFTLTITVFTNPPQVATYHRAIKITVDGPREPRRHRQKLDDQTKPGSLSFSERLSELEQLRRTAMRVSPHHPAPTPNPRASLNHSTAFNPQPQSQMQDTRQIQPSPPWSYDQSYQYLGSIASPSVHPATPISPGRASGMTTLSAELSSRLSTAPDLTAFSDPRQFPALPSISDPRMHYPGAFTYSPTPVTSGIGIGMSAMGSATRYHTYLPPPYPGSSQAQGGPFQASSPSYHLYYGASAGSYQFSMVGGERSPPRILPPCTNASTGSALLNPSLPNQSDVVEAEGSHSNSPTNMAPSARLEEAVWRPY
# Sequence of Runt-related transcription factor 1 (Homo sapiens) + Core-binding factor subunit beta (Homo sapiens) (Q13951 whole entry, looked up, the tested form may be a part): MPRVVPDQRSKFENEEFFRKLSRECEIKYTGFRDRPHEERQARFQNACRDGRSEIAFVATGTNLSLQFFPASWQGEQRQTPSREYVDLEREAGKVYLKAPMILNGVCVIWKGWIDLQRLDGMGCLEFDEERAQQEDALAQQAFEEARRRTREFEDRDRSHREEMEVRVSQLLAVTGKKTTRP
row,SMILES,inhibition
1,O=c1cc(CN2CCN(S(=O)(=O)/C=C/c3ccccc3)CC2)c2ccc(O)cc2o1,34.5%
2,COc1ccc(C2C(C#N)=C(N)Oc3cc(N)ccc32)cc1OC (stereo unspecified),-6.8%
3,COCC(C)OC(=O)c1c(N)n(CCCN2CCOCC2)c2nc3ccccc3nc12 (stereo unspecified),53.2% (active)
4,Brc1ccc(CSc2ccc(-c3ccco3)nn2)cc1,73.7% (active)
5,COC(=O)Cn1c2ccc(C)cc2c2nc(C)sc21,24.5%
6,O=c1[nH]c2ccccc2n2c(-c3ccccc3)nnc12,66.7% (active)
7,COc1c(O)ccc2c1CN1CCc3cc4c(cc3C1C2)OCO4 (stereo unspecified),20.3%
8,Cc1ccc(-c2cn3cc([N+](=O)[O-])ccc3n2)cc1,-11.5%
9,O=C1c2ccccc2C(Nc2ccc3c(c2)OCCO3)N1Cc1ccco1 (stereo unspecified),2%
10,COc1cccc2sc(Nc3nc(C)c(C(C)=O)s3)nc12,0.6%
11,CCC(=O)Nc1c(S(=O)(=O)c2ccccc2)c2nc3ccccc3nc2n1Cc1ccccc1,62.4% (active)
